Growth data for 26 molecules are collected here from PubChem BioAssay (NCI).

This is part of a sample that, as a whole, favours compounds with a hit. Of some 83,000 tested, about 20% had one in any assay.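 Testing used 96-well plates and a 48-hour single-concentration exposure. Example: -40 means 40% of the starting cells died.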 Activity calls are given as the source filed them. Rule for the calls: active = growth percent below 10; inactive = the rest.

The test has as its system HL-60(TB) leukemia. The test can be described thus: NCI-60 one-dose screen, 48 h (100 = growth as untreated, 0 = no growth, -100 = all killed). The settings on record: 10 µM unless noted.
As for `Cn1cc(-c2cc(N)n3nc(-c4cn(C)c5ccccc45)cc3n2)c2ccccc21`, the growth was 11.6% (inactive).

In the case of `COc1ccccc1N1CCN(C2=NN=C(c3cccc(Cl)c3)c3ccccc3C2)CC1`, the growth is -55.5% (active).

As for `Fc1cccc(Cl)c1/C=N/Nc1nc(N/N=C/c2c(F)cccc2Cl)nc(N2CCCCC2)n1`, the growth was 1.27% (active).

Turning to `COc1ccc(/C=N/NC(=O)CSc2nc(-c3cnccn3)cc(-c3cccs3)c2C#N)cc1`, the growth is 93.8% (inactive).

For the molecule `CS(=O)(=O)c1ccc(-n2cc(/C=C/C(=O)c3ccc(NC(=O)CO[N+](=O)[O-])cc3)c(-c3ccc(Cl)cc3)n2)cc1`, the growth was 109% (inactive).

`Cc1ccc(OCc2occc2C(=O)N2CCOCC2)cc1`: the growth is 107% (inactive).

Regarding `NC(N)=Nc1ccc(Oc2cccc(NC(N)=Nc3ccc(Cl)c(C(F)(F)F)c3)c2)cc1`, the growth is 27.8% (inactive).

In the case of `COc1c(N2CC3CCCNC3C2)c(F)cc2c(=O)c(C(=O)N/N=C/c3ccccc3)cn(C3CC3)c12` (stereo unspecified), the growth was 73.6% (inactive).

As to `CCN(CC)c1ccc(C=O)c(OCc2cn(CC(=O)Nc3ccc(Cl)cc3)nn2)c1`, the growth was 69.7% (inactive).

Regarding `COc1ccc(CCN2C(=O)CSC2=S)cc1OC`, the growth was 62.4% (inactive).

`Cc1cn(-c2cc(NC(=O)c3cncc(C#Cc4cnc5ccc(O[C@@H]6CCOC6)nn45)c3)cc(C(F)(F)F)c2)cn1`: the growth is -32.6% (active).

For the molecule `CSc1nccc(-c2c(-c3ccc(F)c(OCc4ccc(F)cc4)c3)nc3sccn23)n1`, the growth was 78% (inactive).

Take `COc1cc(/C=C2\C(=O)Nc3ccccc32)ccc1OCc1ccc(Cl)cc1`: the growth was 113% (inactive).

Turning to `CCOC(=O)C1=C(C)N=C2Sc3ccccc3N2C1c1ccccc1` (stereo unspecified), the growth was 61.9% (inactive).

As to `CS(=O)(=O)c1ccc(-c2nn(-c3ccccc3)cc2/C=N/NC(=O)c2ccncc2)cc1`, the growth is 81.1% (inactive).

`Oc1cccc2ccc(-c3nnc(SCc4ccc(O)c5ncccc45)n3-c3ccccc3)nc12`: the growth was 3.4% (active).

Regarding `CCCCCc1ccc(S(=O)(=O)N(C(C)=O)c2cccc(-c3csc(N(CCN4CCN(C)CC4)C(C)=O)n3)c2)cc1`, the growth was -52.8% (active).

Turning to `Cc1cc2nc(C(Cl)Cl)nc(-c3ccc(S(=O)(=O)N(C)C)cc3)n2n1`, the growth is 0.868% (active).

As for `C1=CC(c2nn3c(-c4ccccc4)nnc3s2)=Cc2ccccc2O1`, the growth is 37% (inactive).

As for `COc1ccc2c(c1)c(CC(=O)[Se]CCC#N)c(C)n2C(=O)c1ccc(Cl)cc1`, the growth is -43.8% (active).

In the case of `COC(=O)/C=C/c1c(C2(C)NC(=O)c3ccccc3N2)c(=O)oc2ccc(Cl)cc12` (stereo unspecified), the growth was 109% (inactive).

In the case of `CNC(=O)c1cc(N2CCc3cc(NC(=O)Nc4ccc(Cl)c(Cl)c4)ccc32)ccn1`, the growth is 124% (inactive).

Regarding `Cn1c(SCC(=O)c2cccs2)nc2ccccc2c1=O`, the growth was 91.8% (inactive).

As to `Cc1ccc(NC(=O)c2ccc(CN3CCN(C)CC3)c(I)c2)cc1Oc1ccc(-c2[nH]nc3ncnc(N)c23)cc1`, the growth was 118% (inactive).

On to `N#Cc1c(-c2ccccc2)cc(-c2c[nH]c3ccccc23)nc1-c1c[nH]c2ccccc12`, for which the growth is 104% (inactive).

Turning to `Cn1ccnc1C(=O)/C=C/c1ccc(CNC(=O)c2ccc(F)cc2)cc1`, the growth was -4.42% (active).
